Measured values as given in the supplement of paper PMC11417369.
± gives the standard deviation of the averaged measurements. Whole data set: some 25,000 sequences, median “ln(normalized median fluorescence intensity)” near 8.6, cut for the highest 2% near 10. This excerpt belongs to a sample that is enriched for the highest values.

Each sequence was assayed on PfAP2-EXP AP2 domain (GST-tagged) (assay: gcPBM binding intensity (ln(normalized median fluorescence intensity)); higher = stronger DNA binding).
Summary of the method: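 GST-tagged P. falciparum DNA-binding domains produced in E. coli were incubated for 1 h on an Agilent 4 × 180k array of primer-extended double-stranded 36-bp intergenic genomic probes with negative controls. Binding intensity is the highest Masliner-normalised natural-log median intensity across replicate spots of either probe orientation, with bound protein detected by Alexa488 anti-GST antibody at 488 nm.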

Sequence	gcPBM binding intensity (ln)
TTGTAATATCTTGTCACACATATATATATATATATA [CACACA_site4937]	10.2 ± 0.57
TGAATAAATCAAAGCACACATACACCCACATATATA [CACACA_site286]	8.78 ± 0.49
AAAAAATAAATAAATACACACAAATATATATATATA [CACACA_site2543]	10.2 ± 0.071
TATATATATATAATGTGTACACAAATATATATTATA [XGTACX_site8786]	9.74 ± 0.23
AATAAATATAAATACACACCCATATATATATATATA [CACACA_site5436]	10.2 ± 0.35
ATATATCTACATATATGTACATATATGTATATGTAT [XGTACX_site5432]	8.41 ± 0.2
TATTACATTGTTGAATGTACTCATTTAAAATTTATA [XGTACX_site7987]	8.34 ± 0.38
CAAACCCACCAACACACACACACAAAAATGATTAAA [CACACA_site2432]	8.49 ± 0.68
ATAATATAGAAACACACACACATATATATATACATT [CACACA_site555]	8.71 ± 0.29
AACAATTAGAATAACGCATGCATTTATAATATAGAA [TGCATGCA_site595]	9.52 ± 0.071
GAATTAATTTTAAAACGTACATGGGTGTATTTACAC [XGTACX_site5939]	8.86 ± 0.3
TTGTTGATTGTTATTTATCATTAGATGTAAAATATG [CACACA_negctrl_site927]	8.39 ± 0.3
AAAAATATATAAGAGAGTACATAAAATAAATTAATT [XGTACX_site1534]	8.61 ± 0.41
AATGTAAAATATAAATGTACATATATATATATATAT [XGTACX_site5071]	10.2 ± 0.24
ATAATATATATATATAGTACATATATATAATATTCT [XGTACX_site2445]	8.2 ± 0.24
TATATATATATATATATACACACTATATAATTCAAA [CACACA_site1023]	10.2 ± 0.44
AATGTAAAATATATGTGTACATATGTTTATATATAT [XGTACX_site2216]	8.71 ± 0.23
TTTTATTATATATATTGTACATATATTTTTATTTTT [XGTACX_site1564]	8.62 ± 0.33
AAAATATTTCATATATGTACTTAAAAAAAAAAAAAA [XGTACX_site5399]	8.27 ± 0.38
AGTTTAATTTTGTATACACACATTTGAATTATTAAT [CACACA_site7625]	8.77 ± 0.5
TACATATATAAAAAAACACACACATATATATATATA [CACACA_site8315]	10.1 ± 0.46
TATAAAAAAAAAAAATATATATATATATAAATATAA [TGCATGCA_negctrl_site367]	8.2 ± 0.31
TTTAATATATATATGTGTACATATAAATTATATATA [XGTACX_site8511]	8.2 ± 0.23

Sequence	gcPBM binding intensity (ln)
CTCATAATTTCTGAACGTACGTATTTCTCATTTTTA [XGTACX_site7296]	8.83 ± 0.44
TCTGTGTTTTTGGGTACACACAAATAGCTTGTATAT [CACACA_site4002]	8.72 ± 0.19
ATATATATATATATATGTACATATATCTACATATAT [XGTACX_site7588]	10.2 ± 0.14
ATAATATCTTTATGTGTGCACATATATATATATATA	10.1 ± 0.38
TACAATTCGTAATACACACACATATAAATAAATATT [CACACA_site7720]	8.44 ± 0.38
TAAAAAATATACATTCGTACATATATATTATATATA [XGTACX_site7918]	8.12 ± 0.25
TATATATATATATAGGTGCAATATTGAAAAAATATC [GTGCAC_site9535]	10.3 ± 0.21
TATATATATATATATTTTTTTTTTTTATGCACATGG [CACACA_negctrl_site1573]	10.1 ± 0.36
TTTCTTCATTTTTTCACACATAAGAAAATATAATCA [CACACA_site4275]	8.46 ± 0.46
ATATAAATAATATAAATACACACTAAAAAAAATATA [CACACA_site542]	8.72 ± 0.51
TATAATAATATTATAGTGCATATTATTTATATATAA [GTGCAC_site9820]	8.22 ± 0.2
ATTTATTATATATACACACATACATATATATATATA [CACACA_site2159]	9.91 ± 0.42
TATTTATTGTGATACTACTATTATTTTATGATTAAA [CACACA_negctrl_site284]	8.44 ± 0.42
GATAAAATGGATGGATGTACATTATTTCCATATAAT [XGTACX_site7781]	8.55 ± 0.5
TATCAAAATTGTAATTGTACTTGTAAGTGGATATAT [XGTACX_site5949]	8.68 ± 0.3
ATTATATATAAACACACACACATGCATGCACATATA [CACACA_site4237]	10 ± 0.26
TTTTTATAAAAATGAACACACACATATATATATATA [CACACA_site9160]	10.2 ± 0.4
GGGTTAATATTTACTACACACACTTAAAATATGTAT [CACACA_site47]	8.59 ± 0.47
ATATATATATATTTATGTACATATTATTTATTCTTT [XGTACX_site6567]	9.94 ± 0.17
TATATATATATGTGCACACATAATAAAAAAAAAAAT [CACACA_site3831]	9.9 ± 0.11
AAAAAAAAAAGAAACACACACATATATATATATAAT [CACACA_site5052]	8.61 ± 0.52
ATAAGAAGGAACATAAATATATCATAAAAAAAAAAA [GTGCAC_negctrl_site169]	8.56 ± 0.35
TAAATATGAGGGAACACACACATGATATATAAATTC [CACACA_site2400]	8.81 ± 0.43

Sequence	gcPBM binding intensity (ln)
TTATTTTTCAATGAAAAGGATTATATATATATATAT [CACACA_negctrl_site757]	10.2 ± 0.13
AAGGTAAAATATAAGTGTACTTTTTCTTAATCTTCG [XGTACX_site514]	8.31 ± 0.15
ATACATATATATATATGTACATATGTATTTTTTATT [XGTACX_site105]	8.63 ± 0.38
TTTTTATATTCCCCCAGTACATATATAATAGTAGTA [XGTACX_site7927]	10 ± 0.3
AATTGGAAGAAAAAAAAGGAAGGAAAGTTATTACAT [GTGCAC_negctrl_site74]	8.62 ± 0.41
TTTATGTGTATTAAGTGTACACATATAGTGTATTTT [XGTACX_site999]	8.42 ± 0.31
TTATTAATATTGCATGCACACTATATAATAATTGAA [CACACA_site8258]	10.11 ± 0.057
ATAAATATATATATAGTGCATATAAGCCACCTTCAA [GTGCAC_site9628]	8.86 ± 0.014
ATATATTATATAAAGTGTACAAAAAAAATATATAAA [XGTACX_site8065]	8.91 ± 0.41
AAAAAAAAAAAAAAAAAAAAAAAAATATATATATAT [CACACA_negctrl_site436]	10 ± 0.31
GCTATAAATATAATCACACATAAATATATAATATAT [CACACA_site5144]	8.23 ± 0.29
AAAAAAATAAATAAATGTACACATATATATATATAT [XGTACX_site4350]	10.2 ± 0.47
TTATTCATACAATATCGTACATATATATATATATAT [XGTACX_site1185]	10.2 ± 0.33
TCGTCACTTTAATATTGTACATATATATATATATAT [XGTACX_site8046]	10.3 ± 0.13
GAATAAAGGAGAGGCACACATATATATATATATATA [CACACA_site2452]	10.2 ± 0.25
TTCTAGAAAACTGATCGTACAAATAAATATAGACAC [XGTACX_site2808]	8.88 ± 0.28
AAATTTATAAAGAACACACACATATAAATATAAATA [CACACA_site6174]	8.93 ± 0.49
AGATATATTTTTTAAATTTAAAAATTATAAAATTTA [CACACA_negctrl_site533]	8.07 ± 0.42
CATATAATATAATTATGTACATATATAATAATATAC [XGTACX_site5278]	8.47 ± 0.29
ACTACATAATATTTACGTACCTAAAAAATTCTTATA [XGTACX_site509]	8.51 ± 0.33
TTATACTAAATGAACACACACACATATATATATATA [CACACA_site99]	10 ± 0.5
ATAAATAAATAAATACGTACATATATATATATATAT [XGTACX_site8838]	9.98 ± 0.38
ATATATATATAATGTAGTACTATTTAATAATAAGCC [XGTACX_site1263]	9.775 ± 0.078

Sequence	gcPBM binding intensity (ln)
TTAATATTAATTATATGTACATATAATATATATATA [XGTACX_site1757]	9.18 ± 0.13
TCTTAATATGGTAATACACACTAATATACTTTTGTT [CACACA_site4969]	8.55 ± 0.31
TATAAATAAAAACACACACACATATATATATATATA [CACACA_site2319]	10.1 ± 0.32
TTACTACTATATTATACACACATATATATATATATA [CACACA_site2621]	10.3 ± 0.23
TGCATTTATATCTTCACACATATATATATATATATA [CACACA_site4516]	10.2 ± 0.42
ATATATATATATATTTGTACAGATTTATATTATAAT [XGTACX_site7612]	9.96 ± 0.23
AATTTTTTATTAAACACACAAACATATATATATATA [CACACA_site1937]	9.94 ± 0.35
AAAAAAAAATTAAAAACACACATATAAATAAATATA [CACACA_site6845]	8.48 ± 0.48
ATTGTGGATATTCTTACACACAAATTTATATATAAA [CACACA_site2601]	8.37 ± 0.49
TTTAAAAAGTTATGAAGTACATATATATATATATAT [XGTACX_site2188]	10.2 ± 0.29
TATATATATATATATGCACACATTTATACAATTTTA [CACACA_site2986]	10.2 ± 0.3
TTTATATCTTATTATAGGAAAATGAATATTTTCTCT [TGCATGCA_negctrl_site478]	8.19 ± 0.36
TATATATATATATATTGTACATATATTATTATATAT [XGTACX_site7447]	10.2 ± 0.57
CACCCCCACAGACACACACACACACCCACATATATA [CACACA_site365]	9.27 ± 0.39
TATAATCATATATACACACACATATATATATATATA [CACACA_site2168]	10.2 ± 0.43
ATAACATTCAAAAAATGTACAAACATATGAATAAAT [XGTACX_site7013]	8.62 ± 0.47
TAAAAAAATAAATATACACACATATATATATATATA [CACACA_site1089]	10.2 ± 0.29
ATTTAAAATGGTTATACACACATAAAAGGGGAAATG [CACACA_site2649]	8.95 ± 0.57
TGAAGGATATATTCCGTGCACATATAAATATATACA	8.735 ± 0.007
TATGTGAAATAAGGATGTACAATTTTGATTTCCCCA [XGTACX_site8389]	8.86 ± 0.52
